HIF-2a block = inhibitors of HIF-2a; 786-0 RCC cells HIF-2a reporter, luciferase luminescence, overnight; inhibition, % at 18.8 µM; 0.72% of 360,000 active; AID 624352;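 active means inhibition of the luminescence signal of 40% or more relative to plate controls, in a single-dose primary screen at 18.75 µM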
CF NFkB inh = cystic fibrosis NF-kB activation inhibition; inhibition, % at 5 µM; AID 588850; 0.86% of 360,000 active; KKLEB NF-kB-GFP reporter, PAF-induced, GFP fluorescence overnight;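 active means at least 50% inhibition at 5 µM, scaled per plate between neutral and stimulator controls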;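 further: PAF is a Pseudomonas aeruginosa culture filtrate used as stimulus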
Shn3 3UTR inh = reduces Shn3 3'UTR luciferase signal in osteoblasts; inhibition, % at 12.5 µM; Clone20 osteoblast Shn3 3'UTR firefly luciferase, 24 h; 0.52% of 360,000 active;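 active means mean inhibition of at least 75% with every replicate also reaching 75%; inconclusive means mean inhibition at least 75% but some replicate below; inactive means mean inhibition below 75%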
Peg3 promoter = Peg3 promoter activity inhibition; HeLa PEG-Prom luciferase reporter, luminescence, overnight; inhibition, % at 20 µM; 1.7% of 360,000 active;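 active means inhibition of at least 50% at 20 µM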
KKLEB tox = reduces viability of KKLEB cystic fibrosis airway cells; KKLEB CF airway cells viability, ATPlite luminescence, overnight; stronger effect = lower value; cells stimulated with P. aeruginosa culture filtrate; activity change (cytotoxicity), % at 5 µM; 0.36% of 360,000 active; AID 602141;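 active means corrected activity change at or below -50% at 5 µM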
Hits are given with their value; . = inactive; ? = inconclusive; / = not tested or not shown. Compounds with a hit are over-represented: about 2.6% of the library has one in this group of screens.

SMILES	HIF-2a block	CF NFkB inh	Shn3 3UTR inh	Peg3 promoter	KKLEB tox
O=C(NOC(=O)c1ccccc1)c1ccccc1	.	.	/	.	.
CCC(C)Sc1cccc(-c2nc3ccc(C)cn3c2NCc2ccccc2)c1 (stereo not drawn)	.	.	.	83.2	.
CC1CCCC(C)N1C(=O)CN1C(=O)NC2(CCCCCC2)C1=O (stereo not drawn)	.	.	.	.	.
CCN1C(=O)/C(=C/N(C(C)=O)c2ccccc2)N(c2ccccc2)C1=S	86	.	.	.	.
O=C1CC(N(CCc2ccccc2)C(=S)Nc2ccccc2)C(=O)N1c1ccc(Br)cc1 (stereo not drawn)	.	.	.	54	.
CCc1ccccc1OCC(=O)N1CCN(c2ncccn2)CC1	.	.	.	.	.
O=C(NC1CCCCC1)c1ccc([N+](=O)[O-])o1	.	.	.	.	.
CCCCc1ccc(NC(=O)C(=O)NCCN2CCN(Cc3ccc([N+](=O)[O-])cc3)CC2)cc1	.	.	93.7	.	.
O=c1cc(-c2ccccc2)cc(-c2ccccc2)n1O	.	.	92	.	.
Cc1cccc2c1c1ccc3c(c1n2C)C(=O)C=CC3=O	.	.	.	93.3	.
COc1ccc(N(CC(=O)N/N=C(\C)c2ccccc2)S(=O)(=O)c2ccccc2)cc1	.	.	.	.	.
CC1(c2nnnn2-c2ccc3c(c2)OCCO3)CCC(=O)N1CCc1ccccc1F (stereo not drawn)	.	/	/	/	/
Oc1c(C(c2ccccn2)N2CCCCC2)cc(Cl)c2cccnc12 (stereo not drawn)	.	.	.	.	.
CCN(C[C@H]1N[C@@](CC)(C(=O)OC)[C@H]2C(=O)N(Cc3ccccc3)C(=O)[C@@H]12)C(=O)c1ccc(C(C)(C)C)cc1	.	85	.	62	-58
O=C(CCl)Nc1ccc(N2CCCCCC2)cc1	.	.	.	83.7	.
CSc1nc(N)nc2c1ncn2CC(=O)N1CCN(Cc2c(C)cc(C)cc2C)CC1	.	.	89.4	.	.
Cc1ccc2nc(Cl)c3cc(C(=O)N(CCN(C)C)Cc4ccco4)sc3c2c1	.	.	.	93	.
COc1cc(C)c(C(=O)CC(=O)c2c(C)cc(OC)cc2C)c(C)c1	.	.	.	50	.
Nc1ccn(C2OC(CO)C(O)C2O)c(=O)n1 (stereo not drawn)	.	.	.	.	.
COc1cccc(OCc2cc(C(=O)N(C)CCOc3ccc(C)cc3)no2)c1	.	.	.	.	.
CN(CC(=O)Nc1ccccc1Cl)C(=O)c1cccc(S(=O)(=O)N2CCN(c3ccc(F)cc3)CC2)c1	.	.	88.0	.	.
O=C(Cn1nnc2ccccc2c1=O)NC1CCCCC1	.	.	.	.	.
CCC(C)n1c(SCc2ccccc2)nc2ccsc2c1=O (stereo not drawn)	.	.	.	.	.
O=S(=O)(Nc1ccc(C(O)(C(F)(F)F)C(F)(F)F)cc1)c1ccc(Cl)c2nonc12	.	.	.	98	.
COC(=O)c1cccc2c1-c1ccccc1/C2=N/O	.	72.5	.	.	.
SMILES	HIF-2a block	CF NFkB inh	Shn3 3UTR inh	Peg3 promoter	KKLEB tox
O=C(O)CNC(=O)c1ccc(OC(F)F)cc1	.	.	.	.	.
CCOc1ccccc1NC(=O)NCc1ccc2c(c1)OCO2	.	.	.	68	.
COC(=O)c1ccc2nc(C)cc(Nc3ccccc3C)c2c1	.	.	.	.	.
COc1ccc(C2C3=C(CCCC3=O)N(CC(=O)O)C3=C2C(=O)CCC3)cc1Cl	.	.	.	.	.
COC(=O)c1cc(=O)n(Cc2ccc(F)cc2)c(=NCc2ccc(F)cc2)s1	.	.	.	.	.
CCC1=NN(C(=O)c2cccc(Br)c2)C(O)(c2ccc(Br)cc2)C1 (stereo not drawn)	.	62	.	.	-54
Cn1cc(CN2CCC[C@H]2CO)c(-c2cccc(Cl)c2)n1	.	.	.	.	.
CCOC(=O)c1c(C)[nH]c(C(=O)CSc2nnc(Nc3ccccc3F)s2)c1C	.	.	.	.	.
C[C@@H]1CN([C@H](C)CO)C(=O)c2c(c3ccccc3n2C)-c2ccccc2CO[C@H]1CN(C)Cc1ccc(Oc2ccccc2)cc1	.	.	.	57.6	.
O=C(NCC(=O)N1CCOCC1)c1ccccc1	.	.	.	.	.
Cc1ccc(NC(=O)c2ncn(CCCNCCCN3CCCC3=O)n2)cc1C	.	.	.	.	.
Cc1cccc2cc(CN(Cc3ccccc3)C(=S)NCCCN(C)C)c(=O)[nH]c12	.	.	.	.	.
CCOC(=O)[C@@H]1[C@H]2COc3ccccc3[C@@H]2N2C(=O)N(c3ccc(Br)cc3)C(=O)[C@@]12C	.	.	.	.	.
Nc1nc(=S)c2ncn([C@@H]3O[C@H](CO)[C@@H](O)[C@H]3O)c2[nH]1	.	.	.	62	.
Nc1[nH]nc2nc(N3CCCC3)nc(-c3ccccc3)c12	.	.	.	.	.
CCCCSc1nc(SCC(=O)NCc2ccco2)c2c3c(sc2n1)COC(C)(CC)C3 (stereo not drawn)	.	.	.	77	.
COc1cccc(CNC(=O)c2ccc(OCC(=O)N3CCOCC3)c(OC)c2)c1	.	.	.	.	.
O=C(NN=Cc1c(O)ccc2ccccc12)c1ccncc1	.	.	90.3	.	.
CC1/C(=N/O)CC(c2ccccc2)NC1c1ccccc1 (stereo not drawn)	.	.	.	.	.
COc1ccccc1NS(=O)(=O)c1cc(-c2cnc(C3CC3)o2)ccc1C	.	.	.	52	.
CC1(C(=O)NCc2ccccc2)CCC(=O)N1CCOc1ccccc1 (stereo not drawn)	.	.	.	.	.
Clc1ccc2c(N/N=C/c3ccc(Br)cc3)ccnc2c1	.	.	.	105.5	.
CC(C)C(NC(=O)C12CC3CC(CC(C3)C1)C2)C(=O)N/N=C/C1=C(N2CCOCC2)C(=C\c2ccc([N+](=O)[O-])cc2)/CC1 (stereo not drawn)	.	91	.	.	-100
CCCCNc1c(-c2ccc(OC)c(Sc3ccc(OC)cc3)c2)nc2ccccn12	.	.	?	93.3	.
CC(C)(C)c1ccccc1NC(=O)Nc1nc(C(N)Cc2ccc(F)cc2)cs1 (stereo not drawn)	.	.	.	97.6	.
NC(=O)c1nnsc1Sc1c(C(N)=O)nnn1-c1cccc(N)c1	.	.	.	.	.
O=C(O)c1ccccc1NS(=O)(=O)c1cccc(-n2sc3ccccc3c2=O)c1	.	86	.	.	.
CCN1CCN(c2c(Cl)cccc2NC(=O)c2ccc([N+](=O)[O-])o2)CC1	.	.	.	52	.
